“And” between values parts separate entries of the source, which are not always exact repeats. Equal entries are not always repeated. Among all 220,000 compounds or so, about 5,700 (2.6%) were called active. About 18% were inconclusive and are not listed. The entries come from a sample that favours actives as a whole. Unmarked numbers belong to inactive results. Calls come from the whole dose curve; as a rule, active = well fitted inhibition curve with a large enough effect; inconclusive = small, poorly fitted or top-dose-only effect; inactive = no such curve, though single readings can be large or run the other way.
What follows are compounds tested against Lysine-specific demethylase 5B (Homo sapiens) (UniProt Q9UGL1) (assay: Primary screen for KDM5B Histone Demethylases FDH-coupled qHTS). Details: FDH-coupled NADH fluorescence (FDH is formaldehyde dehydrogenase); series mostly up to 57.7 µM; activity change, negative = inhibition: at the top concentration.
Procedure, shortened: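 qHTS format, multiple compound concentrations. Buffer 50 mM HEPES pH 7.5/0.01% Tween-20; 200 nM KDM5BΔAP final; 10 min compound preincubation; substrate-mix levels 12.5 µM peptide, 25 µM α-KG, 0.25 mM NAD⁺; 30 min RT; ΔRFU.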
Note: nearly all actives have a fitted effect of over 70% in size.
Potency is the fitted concentration of half-maximal effect.
Throughout, for activity change, negative = inhibition: 0% is about no effect.

Sequence of Lysine-specific demethylase 5B (Homo sapiens) (Q9UGL1 whole entry, looked up): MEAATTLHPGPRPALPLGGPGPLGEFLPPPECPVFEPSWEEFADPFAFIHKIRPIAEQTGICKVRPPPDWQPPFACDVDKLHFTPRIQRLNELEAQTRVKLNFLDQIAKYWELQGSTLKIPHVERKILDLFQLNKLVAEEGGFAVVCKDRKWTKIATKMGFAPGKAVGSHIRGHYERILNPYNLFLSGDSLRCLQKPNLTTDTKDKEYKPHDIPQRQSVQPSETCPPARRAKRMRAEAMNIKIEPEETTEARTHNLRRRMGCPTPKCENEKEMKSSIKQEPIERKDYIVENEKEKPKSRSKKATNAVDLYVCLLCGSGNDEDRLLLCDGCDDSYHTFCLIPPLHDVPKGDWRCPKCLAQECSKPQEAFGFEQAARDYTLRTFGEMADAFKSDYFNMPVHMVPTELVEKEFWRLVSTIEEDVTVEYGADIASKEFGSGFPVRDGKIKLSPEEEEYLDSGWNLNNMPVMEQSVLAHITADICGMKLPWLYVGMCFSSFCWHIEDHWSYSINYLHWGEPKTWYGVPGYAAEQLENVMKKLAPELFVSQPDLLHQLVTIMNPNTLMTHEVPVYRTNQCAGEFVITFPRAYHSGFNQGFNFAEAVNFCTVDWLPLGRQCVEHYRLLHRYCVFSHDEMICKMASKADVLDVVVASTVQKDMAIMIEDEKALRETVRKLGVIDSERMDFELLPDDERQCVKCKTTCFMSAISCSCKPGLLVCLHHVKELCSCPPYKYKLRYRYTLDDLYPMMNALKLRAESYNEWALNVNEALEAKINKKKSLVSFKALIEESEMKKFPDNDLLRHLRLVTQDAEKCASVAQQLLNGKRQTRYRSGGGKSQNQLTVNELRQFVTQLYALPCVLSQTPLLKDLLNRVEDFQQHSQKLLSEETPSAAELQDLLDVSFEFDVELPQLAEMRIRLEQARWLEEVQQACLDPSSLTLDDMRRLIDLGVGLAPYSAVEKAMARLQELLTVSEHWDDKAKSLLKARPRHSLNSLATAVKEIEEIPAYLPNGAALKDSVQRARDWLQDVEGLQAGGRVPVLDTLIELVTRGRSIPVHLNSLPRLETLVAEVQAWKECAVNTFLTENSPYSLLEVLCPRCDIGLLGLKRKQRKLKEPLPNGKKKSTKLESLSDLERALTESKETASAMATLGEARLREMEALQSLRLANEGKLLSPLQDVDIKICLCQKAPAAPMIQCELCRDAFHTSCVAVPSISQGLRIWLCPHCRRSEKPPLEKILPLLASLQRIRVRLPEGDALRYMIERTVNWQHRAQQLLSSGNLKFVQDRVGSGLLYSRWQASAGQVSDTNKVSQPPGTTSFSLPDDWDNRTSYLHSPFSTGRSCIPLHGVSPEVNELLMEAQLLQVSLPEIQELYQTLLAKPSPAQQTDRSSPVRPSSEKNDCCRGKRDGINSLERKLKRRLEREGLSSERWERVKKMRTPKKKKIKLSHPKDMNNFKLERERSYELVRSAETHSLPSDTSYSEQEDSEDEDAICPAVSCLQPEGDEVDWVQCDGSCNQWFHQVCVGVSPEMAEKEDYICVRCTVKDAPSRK

First: COc1ccc(N2CC(c3noc(-c4cc(OC)c(OC)c(OC)c4)n3)CC2=O)cc1 (stereo unspecified)
Second: COc1ccc2c(CC(=O)N3CCc4cc(OC)c(OC)cc4C3)coc2c1
The “activity change, negative = inhibition” value of the first is lower: -26.1% for the first, 1.49% for the second.

Compared with CCC(=O)c1ccc(OC(=O)c2cc3ccccc3oc2=O)cc1, CC/C(=N\NC(=O)c1ccc(C(C)(C)C)cc1)c1ccccc1 is higher in “activity change, negative = inhibition” value: 8.43% for the first, 23.3% for the second.

Compared with CSc1ncc(C(=O)Nc2ccc(Cl)cc2)c(C(F)(F)F)n1, Cc1ccc(Nc2n[nH]nc2C(=O)Nc2ccc(C)cc2Cl)cc1 is higher in “activity change, negative = inhibition” value: -8.68% for the first, 9.14% for the second.

First: COc1ccccc1NC(=O)C1c2ccccc2C(=O)N(CC(C)C)C12CCCC2 (stereo unspecified)
Second: COc1nc2ccccc2nc1N1CCC(C(=O)NCc2ccccc2)CC1
The “activity change, negative = inhibition” value of the first is higher: 0.393% for the first, -1.01% for the second.

Going from CC(C)(C)C(=O)c1cn(CCOc2ccccc2F)c2ccccc12 to CC(C)(Oc1nn(CCOc2ccccc2)c2ccccc12)C(=O)NCCCn1ccnc1, the “activity change, negative = inhibition” value rises from -10.2% to -4.34%.

Going from Cc1nc2c(c(NC3CC3)n1)CCN(C(=O)CCc1cccnc1)CC2 to Cc1ccc(OCc2nc(C3CCN(C(=O)CCc4nc5ccc(Cl)cc5[nH]4)CC3)no2)cc1, the “activity change, negative = inhibition” value falls from 17.5% to -15.8%.

Compared with COCCNC(=O)[C@@H]1C[C@@H](O)CN1C1CCN(C(=O)CCc2ccccc2)CC1, COc1ccc2cc(C(=O)N3CCC(C(C)C(=O)NCCCN4CCCC4)CC3)[nH]c2c1 (stereo unspecified) is higher in “activity change, negative = inhibition” value: -11.6% for the first, 13.5% for the second.

Compared with Cc1noc(C)c1CC(=O)N1CCC(c2n[nH]c(=O)n2Cc2ccc(F)cc2)CC1, Cc1oc2ccn(Cc3ccccc3F)c(=O)c2c1C(=O)NCCCN1CCCCC1C (stereo unspecified) is lower in “activity change, negative = inhibition” value: 3.93% for the first, -32.9% for the second.

Compared with Cn1cnnc1C1CCCN(S(=O)(=O)N2CCCCC2)C1 (stereo unspecified), Cc1ccc(-c2nc3ccc(C(=O)N4CCC(CC(=O)N5CCCCCC5)CC4)cc3o2)cc1 is lower in “activity change, negative = inhibition” value: 15.6% for the first, 3.43% for the second.

Going from Cc1ccc(OCC(O)Cn2cnc3sccc3c2=O)c(C)c1 (stereo unspecified) to Cc1cc(C)c(NC(=O)CSc2nc3ccncc3[nH]2)c(C)c1, the “activity change, negative = inhibition” value falls from 11.8% to -14.4%.

Going from COc1ccc(CC(=O)NC[C@@H]2C=C(C)[C@H](Cc3nc4ccncc4[nH]3)C[C@H]2C(C)C)cc1 to COc1ccc(NC(=O)CN(C)c2nc(CN3CCOCC3)nc3sc(C)c(C)c23)cc1, the “activity change, negative = inhibition” value rises from -10.4% to 5.89%.

First: COc1ccc(C2=NC(c3ccncc3)=Nc3ccc(Br)cc3N2)cc1
Second: O=C(O)COc1ccc2c(=O)c(Oc3ccc(Cl)cc3)coc2c1
The “activity change, negative = inhibition” value of the first is lower: -26.1% for the first, -20.5% for the second.

Compared with Cc1csc(CNC(=O)N(C)Cc2ccc3c(c2)OCCO3)n1, Cc1ccc(CNC(=O)Cn2c(=O)ccc3cc(S(=O)(=O)N4CCC(C)CC4)ccc32)o1 is lower in “activity change, negative = inhibition” value: 2.14% for the first, -0.492% for the second.

Compared with O=C(Nc1ccccc1Cc1ccccc1)c1cccc[n+]1[O-], CC(CNC(=O)c1cc2ccccc2[nH]1)c1ccccc1 (stereo unspecified) is higher in “activity change, negative = inhibition” value: 11.7% for the first, 11.8% for the second.

First: Cc1ccc(-c2nc(C#N)c(NCCCn3ccnc3)o2)cc1
Second: COC(=O)c1sccc1S(=O)(=O)Nc1ccc(OC)cc1
The “activity change, negative = inhibition” value of the first is higher: 299% for the first, -19.7% for the second.

Going from Cn1cc(S(=O)(=O)N2CCC(C(=O)Nc3ccc(OC(F)F)c(Cl)c3)CC2)cc1C(N)=O to CN(C)C[C@@H]1CN(S(C)(=O)=O)C[C@H]1NC(=O)c1ccc2ncccc2c1, the “activity change, negative = inhibition” value falls from 4.62% to -3.17%.

First: CN(C)C[C@@H]1CN(C)C[C@H]1NC(=O)c1ccnnc1
Second: CN(C)C[C@@H]1CN(S(C)(=O)=O)C[C@H]1NC(=O)c1cccc(F)c1
The “activity change, negative = inhibition” value of the first is higher: -4.54% for the first, -22.8% for the second.

First: O=C(N[C@@H]1CN(Cc2c(F)cccc2F)C[C@H]1CO)c1ccccc1
Second: COc1ccc(C(=O)N[C@H]2C[C@@H]3CC[C@H]2C3)cc1
The “activity change, negative = inhibition” value of the first is lower: -10.1% for the first, 3.38% for the second.

Going from Cc1cc(C)n(CCC(=O)N[C@@H]2CN(S(C)(=O)=O)C[C@H]2CN(C)C)n1 to COC1CN(c2cccc(F)c2)C12CCN(C1CCOCC1)CC2 (stereo unspecified), the “activity change, negative = inhibition” value falls from -17.1% to -39.5%.

With Brc1ccc(/C=N/N=C/c2ccc(Br)s2)s1 the “activity change, negative = inhibition” value was -4.1%.

Compared with O=C(NCc1ccccc1)N1CCN2C(=O)NC[C@H]2C1, Cc1nnc([C@H]2CCN(Cc3ccc(F)cc3)C2)o1 is higher in “activity change, negative = inhibition” value: -12.8% [at 115 µM] for the first, -3.36% [at 115 µM] for the second.

With COc1nccnc1NC1CCN(C(=O)NCc2ccccc2)CC1 the Potency was 28.2 µM (active).
For COc1nccnc1NC1CCN(C(=O)CCc2c(C)noc2C)CC1, the Potency was 31.6 µM (active).
COc1nccnc1NC1CCN(C(=O)CCc2ccccc2)CC1 was tested, and the Potency was 25.1 µM (active).
With c1cc(-c2nc3ccncc3[nH]2)ccn1 the Potency was 126 µM (active) and 31.6 µM (active).
In the case of O=C(NCCCn1ccnc1)c1ccc(-c2ncc3cnc(-c4cccc(F)c4)cn23)cc1, the Potency is reported as 17.8 µM (active).
For COc1ccc2[nH]c(C(=O)N[C@@H]3CN(S(C)(=O)=O)C[C@H]3CN(C)C)cc2c1, the Potency was 28.2 µM (active).
In the case of CN(C)C[C@@H]1CN(S(C)(=O)=O)C[C@H]1NC(=O)c1nn(C)c2ccccc12, the Potency is reported as 28.2 µM (active).
With CN(C)C[C@@H]1CN(Cc2ccccn2)C[C@H]1NC(=O)c1ccc2cc[nH]c2c1 the Potency was 28.2 µM (active).
CN(C)C[C@@H]1CN(C)C[C@H]1NC(=O)c1cc2ccccc2[nH]1 was tested, and the Potency was 25.1 µM (active).
With Fc1ccc2oc([C@H]3CCN(C4CCOCC4)C3)nc2c1 the Potency was 44.7 µM (active).

From PubChem BioAssay AID1347165 (National Center for Advancing Translational Sciences (NCATS), 2019)
